Records with an inconclusive call do not appear. The source made the active and inactive calls. How the source made its calls: active means hit-call score of the fitted dose curve at least 0.9, where 1 is the maximum; inconclusive means response in the unintended direction; inactive means score below 0.9.
Target: human RAR-related Orphan Receptor beta (RORb), RORB (gene 6096) (UniProt Q92753)
Assay: ATG_RORb_TRANS: Attagene TRANS-FACTORIAL HepG2 Assay for human RAR-related Orphan Receptor beta (RORb) (AID 2283010)
In short: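 Read-out is reporter mRNA induction, quantified by RT-PCR with fluorescent capillary electrophoresis, 24 h post-dose in transiently transfected HepG2 expressing exogenous NR-Gal4 chimera. Activity fitted upward versus DMSO.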

Chain of human RAR-related Orphan Receptor beta (RORb), RORB (gene 6096) (Q92753 whole entry, looked up): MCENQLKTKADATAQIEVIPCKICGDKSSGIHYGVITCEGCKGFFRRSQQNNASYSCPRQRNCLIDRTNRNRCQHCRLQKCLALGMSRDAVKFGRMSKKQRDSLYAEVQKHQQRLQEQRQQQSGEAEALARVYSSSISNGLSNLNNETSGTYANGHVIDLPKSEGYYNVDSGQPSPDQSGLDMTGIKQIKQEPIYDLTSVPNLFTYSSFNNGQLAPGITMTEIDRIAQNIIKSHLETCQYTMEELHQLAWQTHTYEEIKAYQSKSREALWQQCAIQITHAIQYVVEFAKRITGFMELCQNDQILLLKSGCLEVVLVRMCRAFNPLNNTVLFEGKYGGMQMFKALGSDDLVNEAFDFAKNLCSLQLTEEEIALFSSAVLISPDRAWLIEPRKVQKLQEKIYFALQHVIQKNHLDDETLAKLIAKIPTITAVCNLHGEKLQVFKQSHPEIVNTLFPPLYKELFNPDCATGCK

Which outcome does the source give for `Clc1cnc(Oc2ccc(Oc3ncc(Cl)cc3Cl)cc2)c(Cl)c1` here?
The outcome was “inactive”.

Which outcome does the source give for `N#Cc1ccccc1N` here?
Its outcome is “inactive”.

How did the outcome turn out when `c1csc(-c2ccc(-c3cccs3)s2)c1` was run?
The outcome was “inactive”.

For `CC(=O)CN(CC(C)=O)N=O`, which outcome is on record?
The outcome was “inactive”.

With `c1ccc2c(c1)Oc1ccccc1O2` as the compound, how does the outcome read?
The outcome was “inactive”.

Target: human RAR-related Orphan Receptor gamma (RORg), RORC (gene 6097) (UniProt P51449)
Assay: ATG_RORg_TRANS: Attagene TRANS-FACTORIAL HepG2 Assay for human RAR-related Orphan Receptor gamma (RORg) (AID 2283011)
In short: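 Reporter transcripts from a transfected RORg-GAL4 chimera in HepG2 cells were quantified 24 h after dosing by RT-PCR, 6-FAM labelling, HpaI digestion and capillary electrophoresis; increases over DMSO baseline were fitted.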

Chain of human RAR-related Orphan Receptor gamma (RORg), RORC (gene 6097) (P51449 whole entry, looked up): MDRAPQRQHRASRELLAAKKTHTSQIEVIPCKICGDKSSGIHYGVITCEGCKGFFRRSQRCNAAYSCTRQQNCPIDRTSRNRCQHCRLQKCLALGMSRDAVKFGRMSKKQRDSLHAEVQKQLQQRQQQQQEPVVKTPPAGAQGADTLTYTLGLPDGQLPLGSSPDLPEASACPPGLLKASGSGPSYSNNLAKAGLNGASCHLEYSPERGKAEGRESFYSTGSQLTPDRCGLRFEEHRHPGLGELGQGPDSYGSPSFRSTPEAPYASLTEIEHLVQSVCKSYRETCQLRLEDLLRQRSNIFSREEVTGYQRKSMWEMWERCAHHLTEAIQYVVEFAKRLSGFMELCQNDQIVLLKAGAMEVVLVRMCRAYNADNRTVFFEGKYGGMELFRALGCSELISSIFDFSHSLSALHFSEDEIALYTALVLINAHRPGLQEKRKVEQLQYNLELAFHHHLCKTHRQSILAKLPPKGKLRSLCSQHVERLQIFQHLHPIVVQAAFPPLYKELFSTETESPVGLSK

`Brc1c(Br)c(Br)c(Oc2c(Br)c(Br)c(Br)c(Br)c2Br)c(Br)c1Br` was tested. Which outcome did it give?
Its outcome is “inactive”.

With `Brc1ccc(Oc2c(Br)cc(Br)cc2Br)c(Br)c1` as the compound, how does the outcome read?
Its outcome is “inactive”.

For `CCCCC(CC)C(=O)Cl` (stereo not drawn), which outcome is on record?
Its outcome is “inactive”.

How did the outcome turn out when `Nc1nc(=S)[nH][nH]1` was run?
Its outcome is “inactive”.

How did the outcome turn out when `CC(C)C(C)(N)C#N` (stereo not drawn) was run?
The outcome was “inactive”.

`Cc1cc(-c2cc(C)c(N)c(C)c2)cc(C)c1N` was tested. Which outcome did it give?
Its outcome is “inactive”.

With `Cc1ccc(CCl)cc1` as the compound, how does the outcome read?
Its outcome is “inactive”.

For `COC(F)(C(F)(F)C(F)(F)F)C(F)(C(F)(F)F)C(F)(F)F` (stereo not drawn), which outcome is on record?
The outcome was “inactive”.
